In PubChem BioAssay (EPA / NIEHS) one finds outcome and AC50 data, which are given here for 10 compounds.

Values joined by “and” are separate entries in the source; they are usually repeats but may differ in a detail not shown here. Identical values can stand only once. Records with an inconclusive call do not appear. The source holds several records for some structures; these can differ, active in one and inactive in another. Active and inactive are the calls of the source. Rule for the calls: active = hit-call score of the fitted dose curve at least 0.9, where 1 is the maximum; inconclusive = response in the unintended direction; inactive = score below 0.9.

Sequence of Estrogen receptor (Homo sapiens) (P03372 whole entry, looked up): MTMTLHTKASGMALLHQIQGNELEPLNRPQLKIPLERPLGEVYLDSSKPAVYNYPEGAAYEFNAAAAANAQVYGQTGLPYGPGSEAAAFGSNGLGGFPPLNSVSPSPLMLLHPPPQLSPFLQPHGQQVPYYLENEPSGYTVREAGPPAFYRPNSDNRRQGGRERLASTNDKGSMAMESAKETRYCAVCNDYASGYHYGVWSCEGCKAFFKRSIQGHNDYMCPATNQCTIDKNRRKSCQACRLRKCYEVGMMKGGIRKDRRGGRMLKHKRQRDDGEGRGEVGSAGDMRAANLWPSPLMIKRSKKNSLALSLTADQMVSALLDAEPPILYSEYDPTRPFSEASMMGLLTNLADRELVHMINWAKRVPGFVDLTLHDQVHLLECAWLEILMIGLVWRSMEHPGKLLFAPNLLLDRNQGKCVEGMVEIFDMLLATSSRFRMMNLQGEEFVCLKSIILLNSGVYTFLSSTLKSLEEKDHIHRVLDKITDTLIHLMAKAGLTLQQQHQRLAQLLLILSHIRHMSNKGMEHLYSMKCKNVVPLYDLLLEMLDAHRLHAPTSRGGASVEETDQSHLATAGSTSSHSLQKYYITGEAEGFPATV

In the first experiment the test system is chicken Androgen Receptor (AR), gene 422165. Kind of experiment: ATG_chAR_XSP2: Attagene TRANS-FACTORIAL Multi-Species (XSP2) HepG2 Assay for chicken Androgen Receptor (AR) (AID 2283819).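 Note: hits raise reporter mRNA above DMSO so potency is for activation.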 The method, boiled down:
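HepG2 cells transiently transfected with chicken AR–GAL4 chimeric reporter constructs, stimulated with 3 nM 6-alpha-fluorotestosterone plus 1.5 nM norgestrel, dosed 24 h. Reporter mRNA quantified by RT-PCR and capillary electrophoresis; gain of signal fitted versus DMSO.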
On to `O=C(O)Cc1cc(I)c(Oc2cc(I)c(O)c(I)c2)c(I)c1`, for which the call was inactive.
For orientation: AC50 means the concentration giving half of the maximal activity seen. Turning to `CCCOC(=O)c1ccc(O)cc1`, the AC50 was 32000 nM (active).
Consider `O=c1c(-c2ccc(O)cc2)coc2cc(O)ccc12`, for which the compound was called inactive.

The test system of a further experiment is frog Estrogen Receptor (ER), gene 398734. Kind of experiment: ATG_frER1_XSP2: Attagene TRANS-FACTORIAL Multi-Species (XSP2) HepG2 Assay for frog Estrogen Receptor (ER) (AID 2283821).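 Note: hits raise reporter mRNA above DMSO baseline so potency means agonist or activator.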 The method, boiled down: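 HepG2 cells transiently transfected with GAL4-UAS reporter units expressing a chimeric frog ER-Gal4 protein; 24 h exposure. Reporter mRNA quantified by RT-PCR, fluorescent labelling and capillary electrophoresis; gain of signal fitted against DMSO baseline.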
Regarding `CCC(C)(C)C1CCC(O)CC1` (stereo not drawn), the result was inactive.
As to `O=C(O)Cc1cc(I)c(Oc2cc(I)c(O)c(I)c2)c(I)c1`, the compound was called inactive.
The same measure, in the same setting: next, `Cc1oc(-c2ccccc2)nc1CCOc1ccc(C[C@H](Nc2ccccc2C(=O)c2ccccc2)C(=O)O)cc1`: “inactive”.
Turning to `CCCOC(=O)c1ccc(O)cc1`, the AC50 was 27.7 µM (active) and 407 nM (active).
With `CC[C@H](c1ccc(O)cc1)[C@@H](CC)c1ccc(O)cc1`, the AC50 was 0.183 nM (active).
On to `c1ccc2c(c1)ccc1ccccc12`, for which the compound was classed as inactive.
Take `O=c1c(-c2ccc(O)cc2)coc2cc(O)ccc12`: the AC50 was 983 nM (active) and 478 nM (active).

System in a further experiment: not listed separately
Description: ATG_M_19_XSP2: Attagene TRANS-FACTORIAL Multi-Species (XSP2) HepG2 Assay for M32 Transcription Factor (Internal Marker) (AID 2283822). The procedure, abridged: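 Internal background marker in a multi-species nuclear receptor TRANS panel: transfected HepG2 cells exposed 24 h, with 3 nM 6-alpha-fluorotestosterone and 1.5 nM norgestrel present. Readout is RT-PCR of reporter transcripts resolved by capillary electrophoresis, gain-of-signal versus DMSO.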
Turning to `CCC(C)(C)C1CCC(O)CC1` (stereo not drawn), the compound was called inactive.
As for `C#C[C@]1(O)CC[C@H]2[C@@H]3CCC4=CC(=O)CC[C@@H]4[C@H]3CC[C@@]21C`, the call was inactive.
Still for that read-out and setting: next, `Oc1cc2ccccc2c2ccccc12`: “inactive”.

The next experiment has as its system zebrafish Estrogen Receptor (ER2b), gene 317733. Kind of experiment: ATG_zfER2b_XSP2: Attagene TRANS-FACTORIAL Multi-Species (XSP2) HepG2 Assay for zebrafish Estrogen Receptor (ER2b) (AID 2283823).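 Note: fitted upward as reporter gain over DMSO so potency reflects activation.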 The method, boiled down:
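Reporter transcripts quantified by RT-PCR, fluorescent labelling and capillary electrophoresis after 24 h dosing of transfected HepG2 expressing zebrafish ER2b-GAL4 fusion. Medium contained 3 nM 6-alpha-fluorotestosterone plus 1.5 nM norgestrel; DMSO baseline.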
Turning to `CCC(C)(C)C1CCC(O)CC1` (stereo not drawn), the compound was called inactive.
Same read-out and setting: next, `O=C(O)Cc1cc(I)c(Oc2cc(I)c(O)c(I)c2)c(I)c1`: “inactive”.
Same read-out and setting: next, `CCC(=C(c1ccc(O)cc1)c1ccc(OCCN(C)C)cc1)c1ccccc1`: “inactive”.
As to `C#C[C@]1(O)CC[C@H]2[C@@H]3CCC4=CC(=O)CC[C@@H]4[C@H]3CC[C@@]21C`, the AC50 was 299 nM (active).
Still for that read-out and setting: next, `CCCOC(=O)c1ccc(O)cc1`: 65.8 µM (active) and 8.51 µM (active); `CC[C@H](c1ccc(O)cc1)[C@@H](CC)c1ccc(O)cc1`: 0.146 nM (active).
Turning to `c1ccc2c(c1)ccc1ccccc12`, the AC50 is 80900 nM (active) and the compound was classed as inactive.
On to `Oc1cc2ccccc2c2ccccc12`, for which the compound was called inactive.
With `O=c1c(-c2ccc(O)cc2)coc2cc(O)ccc12`, the half-maximal activity concentration (AC50) was 3.4 µM (active) and 1.67 µM (active).

The subject of the next experiment is frog Androgen Receptor (AR), gene 399456. Kind of experiment: ATG_frAR_XSP2: Attagene TRANS-FACTORIAL Multi-Species (XSP2) HepG2 Assay for frog Androgen Receptor (AR) (AID 2283824).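 Note: actives raise reporter signal above DMSO so AC50 reflects agonist-like induction.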 The method, boiled down: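 HepG2 cells transiently transfected with GAL4-UAS reporter units and frog (Xenopus laevis) AR-Gal4 chimera; reporter mRNA measured 24 h after dosing by RT-PCR and capillary electrophoresis. Gain of signal fitted relative to DMSO baseline.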
`O=C(O)Cc1cc(I)c(Oc2cc(I)c(O)c(I)c2)c(I)c1`: the call was inactive.
As for `C#C[C@]1(O)CC[C@H]2[C@@H]3CCC4=CC(=O)CC[C@@H]4[C@H]3CC[C@@]21C`, the concentration at half-maximal activity (AC50) is 2800 nM (active).
For `CCCOC(=O)c1ccc(O)cc1`, the compound was classed as inactive.
Same read-out and setting: next, `O=c1c(-c2ccc(O)cc2)coc2cc(O)ccc12`: “inactive”.

The target in the next experiment is Estrogen receptor (Homo sapiens) (UniProt P03372). Description: ATG_hERa_XSP2: Attagene TRANS-FACTORIAL Multi-Species (XSP2) HepG2 Assay for human Estrogen Receptor (ERa) (AID 2283827). As for the experimental part:
ATG_XSP2_multi-species_TRANS is a cell-based, multiplexed assay created by modifying the existing Attagene TRANS-FACTORIAL system to include a panel of nuclear receptors from some or all the following species: human (Homo sapiens), mouse (Mus musculus), frog (Xenopus laevis), zebrafish (Danio rerio), chicken (Gallus gallus), and turtle (Chrysemys picta). The ECOTOX-FACTORIAL format uses HepG2, a human liver cell line, with measurements taken at 24 hours after chemical dosing in a 24-well plate. Xsp2 included 3 nM 6-alpha-fluorotestosterone and 1.5 nM norgestrel to stimulate the androgen receptor.ATG_hERa_XSP2 is one of 29 assay components measured or calculated from the ATG_XSP2_multi-species_TRANS assay. It is designed to make measurements of mRNA induction, a form of inducible reporter, as detected with fluorescence intensity signals by Reverse transcription polymerase chain reaction (RT-PCR) and Capillary electrophoresis technology.The assay endpoint ATG_hERa_XSP2 was analyzed in the positive analysis fitting direction relative to DMSO as the negative control and baseline of activity. Using a type of inducible reporter, measures of mRNA for gain-of-signal activity can be used to understand the reporter gene at the transcription factor-level as they relate to the gene ER. Furthermore, this assay endpoint can be referred to as a primary readout, because this assay has produced multiple assay endpoints where this one serves a reporter gene function. To generalize the intended target to other relatable targets, this assay endpoint is annotated to the nuclear receptor intended target family, where the subfamily is steroidal.
Human liver HepG2 cells are transiently transfected with multiple reporter transcription units (MRTUs) in 6-well plates using FuGene 6 reagent (Roche; 3 ml FuGene/1 mg DNA). The MRTU constructs are regulated by a cis-regulating element (promoter). […] A major difference between the CIS and TRANS system is that in CIS activities of endogenous TFs are measured, whereas the TRANS assay evaluates changes in activities of exogenous, chimeric NR-Gal4 proteins. […] At the end of 24 hour incubation, total RNA was isolated using TriZol reagent (Invitrogen). The isolated RNA is then reverse-transcribed using oligo(dT) primer and Mo-MLV reverse transcriptase (Invitrogen) with DNAse I (Ambion) treatment for 30 min. The one-tenth of the produced cDNA was amplified by PCR using Taq DNA polymerase (Invitrogen) and two reporter sequence-specific primers. The PCR products were fluorescently labeled by primer extension with 6-arboxyfluorescein (6-FAM) 5'-labeled reporter sequence-specific primer (2 min at 95 C, 20 s at 68 C and 10 min at 72 C) and these products were digested with 5U of HpaI (New England Biolabs) for 2h at 37 C. The fragments were purified using Qiaquick PCR columns (Qiagen), analyzed on an ABI 3130xL genetic analyzer (Applied Biosystems) with peak positions identified by using a set of X-rhodamine (ROX)-labeled MapMarker1000 molecular weight standards (BioVentures). The raw capillary electrophoresis data was processed using Attagraph software (Attagene).
For the compound `CCC(C)(C)C1CCC(O)CC1` (stereo not drawn), the call was inactive.
Turning to `Cc1oc(-c2ccccc2)nc1CCOc1ccc(C[C@H](Nc2ccccc2C(=O)c2ccccc2)C(=O)O)cc1`, the compound was classed as inactive.
Regarding `CCCOC(=O)c1ccc(O)cc1`, the AC50 is 23.5 µM (active) and 2.61 µM (active).
The same measure, in the same setting: next, `CC[C@H](c1ccc(O)cc1)[C@@H](CC)c1ccc(O)cc1`: 0.0634 nM (active).
For the compound `c1ccc2c(c1)ccc1ccccc12`, the AC50 was 21300 nM (active) and the compound was classed as inactive.
